G9a inh = blocks human histone lysine methyltransferase G9a | Q96KQ7 | G9a H3K9 monomethylation, AlphaScreen, 2 h | Potency, µM (doses to about 102 µM), for inactives: at the top dose activity, negative = inhibition, hits mostly inhibitors | 350,000 tested, 8.8% active | AID 504332; further: on the % scale 0 is the no-effect control and ±100 the full control effect; nearly all actives have a fitted effect of over 75% in size
Target sequence (Q96KQ7 913-1193 limits assumed): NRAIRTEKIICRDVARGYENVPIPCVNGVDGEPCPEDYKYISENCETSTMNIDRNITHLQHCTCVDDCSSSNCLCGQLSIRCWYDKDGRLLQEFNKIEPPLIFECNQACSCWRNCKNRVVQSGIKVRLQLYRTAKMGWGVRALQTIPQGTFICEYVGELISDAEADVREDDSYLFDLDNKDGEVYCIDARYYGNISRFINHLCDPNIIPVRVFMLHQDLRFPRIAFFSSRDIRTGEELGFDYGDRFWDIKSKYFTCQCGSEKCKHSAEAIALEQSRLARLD
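G9a (20 nM) preincubated 15 min RT with compounds, then 500 nM biotinylated H3K9 peptide and 20 uM SAM added; 2 h RT reaction. Monomethyl-H3K9 product detected by AlphaScreen with anti-H3K9me1 antibody, streptavidin donor and anti-rabbit IgG acceptor beads.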
VDR inh = vitamin D3 receptor (human) inhibition; VDR-SRC2-3 peptide fluorescence polarization, 2 h; P11473; 400,000 tested, 0.93% active; AID 504847; Potency, µM, for inactives: max response, negative = inhibition, hits mostly inhibitors; further: on the % scale 0 is the no-effect control and ±100 the full control effect
Target sequence (P11473 whole entry, looked up): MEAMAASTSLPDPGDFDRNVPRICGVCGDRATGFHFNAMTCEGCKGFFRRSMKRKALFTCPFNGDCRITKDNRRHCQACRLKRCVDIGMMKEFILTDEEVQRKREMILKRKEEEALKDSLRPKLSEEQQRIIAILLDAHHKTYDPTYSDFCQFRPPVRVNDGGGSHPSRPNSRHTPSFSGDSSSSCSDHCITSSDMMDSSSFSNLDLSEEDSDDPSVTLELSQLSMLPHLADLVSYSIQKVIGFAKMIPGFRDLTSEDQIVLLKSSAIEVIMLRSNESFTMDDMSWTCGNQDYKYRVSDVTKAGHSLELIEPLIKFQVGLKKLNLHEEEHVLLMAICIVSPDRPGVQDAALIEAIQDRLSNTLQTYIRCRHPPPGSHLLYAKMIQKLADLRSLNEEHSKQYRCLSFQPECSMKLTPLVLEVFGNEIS
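VDR–SRC2-3 interaction, FP format. Cmpds 23 nl via pintool, brief spin, 2 h ambient incubation.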
Sfp PPTase inh = blocks B. subtilis Sfp PPTase activity; 310,000 tested, 3.5% active; AID 1490; Q9F4F7; Biochemical Sfp PPTase activity, qHTS; Potency, µM, without a hit: largest response in the series, negative = inhibition, actives largely listed as inhibitors;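 further: the enzyme is Sfp with the accession as filed and its product quenches rhodamine fluorescence; 0% = enzyme reaction without inhibitor and -100% = no enzyme wells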
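After 15 min at room temperature with compound, 15 nM Sfp received 5 uM rhodamine-CoA plus 12.5 uM BHQ-2-ybbR (50 mM Hepes pH 7.6, 10 mM MgCl2). Rate came from the fluorescence difference over 30 min, ex 525/em 598 nm.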
GRP78 ERSR act = ER stress response induction in glioma | U87-MG GRP78 promoter luciferase reporter, 16 h | Potency, µM, for the others: at the top dose activation, usual class: activators | 420,000 tested, 0.02% active | AID 602332; further: series mostly up to about 76 µM; % of control where 0% means no effect; nearly all actives have a fitted effect of over 35% in size
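Stably transfected U87-MG glioma cells carrying a GRP78-based luciferase sensor; 16 h compound incubation. Luminescence end-point read 10 min after Bright-Glo addition at room temperature.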
ALOX12 inh = inhibitors of human 12S-lipoxygenase ALOX12 | P18054 | purified 12hLO, xylenol orange hydroperoxide absorbance | Potency, µM (titrated, usually from 108 µM), for the others: at the top dose activity change, negative = inhibition, hits mostly inhibitors | 580,000 tested, 1.1% active; further: on the % scale 0 is the no-effect control and ±100 the full control effect
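Purified human 12hLO at 150 nM in 25 mM Hepes, 0.01% Triton X-100, pH 7.0, preincubated 15 min at room temperature with compound. Reaction started with 40 uM arachidonic acid, 30 min at room temperature. Hydroperoxide measured by Fe-xylenol orange, 573/405 nm absorbance ratio.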
An asterisk follows results filed as active; u = inconclusive; x = no result shown; ! = not confirmed by another sample; [ ] = remark or other dose. The full list was thinned out, with hits kept by preference. The call rests on the fitted dose curve; in most records, active means well fitted curve in the direction sought with a large enough effect; inconclusive means small, poorly fitted or top-dose-only effect, or another doubt; inactive means no such curve, though single readings can be large; an effect the other way counts as inactive or inconclusive. Potency means the concentration at half of the fitted maximal effect.

SMILES | G9a inh | VDR inh | Sfp PPTase inh | GRP78 ERSR act | ALOX12 inh
COc1ccccc1Nc1nc(NCc2ccco2)c2ccccc2n1 | 50µM* | -12% | -29% | -1% | u
CC(=O)c1ccc(OCC(=O)Nc2ccc3oc(C)nc3c2)cc1 | x | x | x | x | -3%
COc1ccc(C(=O)NC(=S)Nc2cccc(S(=O)(=O)N3CCOCC3)c2)cc1 | 5% | 4% | 8% | -1% | 28µM*
O=c1cc(C(F)(F)F)[nH]c(=S)n1-c1ccccc1 | 8.9µM* | -28% | 35µM* | -1% | u
O=C1CN(C(=O)COc2ccc(Br)cc2F)c2ccccc2N1 | 45µM* | -11% | 2% | -1% | -34%
CC(C)NC(=O)CN(C)Cc1cccc2cccnc12 | x | x | x | x | -3%
COc1ccc(N2CC(C(=O)Nc3nnc(SCC(=O)NCc4ccco4)s3)CC2=O)cc1 (configuration not stated) | 45µM* | u | 50µM* | 1% | -12%
O=C(O)c1c[nH]c2ccccc12 | x | x | x | x | -18%
COc1ccc(-c2cc(C)nc3c(-c4ccc(OC)c(OC)c4)c(C)nn23)cc1 | 14µM* | 0% | x | -5% | -17%
Cc1c(N/N=C(\C#N)C(=O)c2ccc(Cl)cc2)c(=O)n(-c2ccccc2)n1C | u | -29% | 7% | -7% | 8.9µM*
CCOCCCNC(=S)NCCCNc1nc2cc3c(cc2cc1C#N)OCO3 | u | -1% | -9% | 0% | -16%
O=C(CNc1ccc2c(c1)OCO2)N/N=C\c1ccccc1Cl | u | -7% | -33% | 2% | -27%
O=C(N/N=C/C=C/c1cccc([N+](=O)[O-])c1)C(O)c1ccccc1 (configuration not stated) | 20%[0.501 µM] | 9% | 15% | 2% | 5%
Cc1ccccc1S(=O)(=O)N1[C@@H](c2ccc(Br)cc2)C(C(=O)O)=CC[C@H]1c1ccc(Cl)cc1 | x | u | x | 0% | u
CN(C)c1ccc(NC(=O)COC(=O)c2cc(=O)c3ccccc3o2)cc1 | 10µM* | -16% | -6% | -4% | -10%
Cc1ccc(OCCC(=O)N2CCN(S(=O)(=O)c3ccc(C)s3)CC2)cc1 | x | x | x | x | 4%
Cc1ccc(C)c(-c2ccc(C(=O)O)o2)c1 | u | 126µM* | 112µM* | -8% | x
CCN(c1ccccc1)c1nnc(NC(=O)Nc2cc(Cl)ccc2OC)s1 | x | x | x | x | 14%
Cc1nc2n(c(=O)c1C)CN(Cc1cccnc1)CN2c1ccc(Cl)cc1Cl | x | x | x | x | -4%
N#Cc1nc(-c2ccc([N+](=O)[O-])cc2)oc1NCCc1ccccc1 | x | x | x | x | 5%
CC(=O)Nc1cccc(NC(=O)CSc2ccc(-c3ccco3)nn2)c1 | 40µM* | -6% | 32µM* | 5% | u
O=C(NC(=S)NC1CCCCC1)c1ccccc1 | u | -5% | 5% | -9% | 35µM*
CCOc1ccc(CNc2nc3ccccc3n2C)cc1 | x | 2% | 10% | 1% | 0%
COc1ccc(S(=O)(=O)N2CCN(c3ncccn3)CC2)cc1OC | 10%[0.501 µM] | -26% | 3% | -3% | 35µM*
CCCCN(C(=O)Cc1ccc(S(=O)(=O)N2CCOCC2)s1)c1c(N)n(CCCC)c(=O)[nH]c1=O | 56µM* | -10% | x | -2% | -5%
SMILES | G9a inh | VDR inh | Sfp PPTase inh | GRP78 ERSR act | ALOX12 inh
Nn1c(CSc2ccccn2)nc2ccccc2c1=O | 40µM* | -6% | -8% | -5% | -1%
CN(C)C(=O)c1ccc(NCC(=O)N2N=C(c3ccc(Cl)cc3)CC2c2ccco2)cc1 (configuration not stated) | x | x | x | x | 5%
Cc1nnc2sc(-c3csc4c3CCCC4)nn12 | -16%[12.7 µM] | -1% | 1% | 2% | -8%
COc1cccc(C(=O)N2CCN(CCc3ccncc3)CC2)c1 | 3%[59 µM] | 22% | x | -1% | 3%
COc1ccc(CN2CCc3ccccc3C2)c(OC)c1OC | 45µM* | 3% | -22% | -4% | u
O=c1c2ccccc2nc(SCc2cn3ccsc3n2)n1-c1ccccc1 | 10µM* | -12% | -8% | -1% | -6%
N=C(N)S/C=C\C(=O)O | 25µM* | 28µM* | 7.9µM* | -3% | u
O=C(Nc1nnc(-c2cccs2)o1)C1CC1 | 50µM* | -12% | u | -1% | 1%[57.4 µM]
CCN(CC)CCN(Cc1cc2ccc(C)c(C)c2[nH]c1=O)C(=S)NCc1ccco1 | 50µM* | -13% | 56µM* | -5% | u
Cc1nc(Nc2ccccc2)sc1C(=O)Nc1ccccc1 | x | 16% | -6% | 7% | u
CCN1CCC(N(C(=O)c2ccc3ccccc3n2)C2CC2)CC1 | x | x | x | x | 11%
Cc1ccc(C=Nc2ccc(C(C)(C)C)cc2)s1 | x | x | x | x | -8%
Cc1ccc(NC(=O)CN2C(=O)N/C(=C/c3ccco3)C2=O)cc1 | 0%[0.0925 µM] | -1% | 45µM* | 1% | 5%
CCCCn1c2c(c(=O)[nH]c1=O)C(c1ccc(Br)cc1)C1=C(COC1=O)N2 (configuration not stated) | x | x | x | x | -58%
COc1cc2ccccc2cc1C(=O)N1CCN(CC(=O)Nc2cccc(F)c2)CC1 | x | x | x | x | -10%
O=c1[nH]c(=O)n(Cc2ccccc2)c2nc(-c3ccc(Oc4ccc(F)cc4)c([N+](=O)[O-])c3)n(CCO)c12 | u | -5% | -13% | 2% | -12%
CCc1cc(=O)oc2cc(OCC(=O)NCCc3ccc(S(N)(=O)=O)cc3)ccc12 | x | x | x | x | 21%
COc1ccc(C2CC(c3ccccc3)=NN2c2ccc(Cl)c(C(=O)O)c2)cc1 (configuration not stated) | x | -10% | 56µM* | 9% | u
C/C(Cl)=C\Cc1c(C)nc2c(C)cccc2c1Cl | x | x | x | x | 4%
Cn1cc(C(c2ccccc2OCC(=O)O)c2cn(C)c3ccccc23)c2ccccc21 | -14% | 40µM* | -3% | -5% | 19%
CS(=O)(=O)c1ccc(C(=O)Nc2nc(-c3ccco3)c(-c3ccco3)s2)cc1 | 10µM* | u | x | -3% | u
C=CCNC(=O)/C(C#N)=C/c1ccc(OS(=O)(=O)c2ccc(C)cc2)c(OC)c1 | 8%[59 µM] | 28µM* | -2% | -11% | -21%
c1ncc(-c2ccoc2)c(NC2CC2)n1 | 0%[0.501 µM] | 50µM* | 79µM* | 0% | u
CC1=C[C@@H](CN2CCN(c3ncccn3)CC2)[C@H](C(C)C)C[C@H]1Cc1nnc(COc2ccc(F)cc2)o1 | x | x | x | x | -30%
CCOc1ccc(/C=N/Nc2ccccc2)cc1 | 25µM* | -13% | -5% | 1% | u
COc1ccc(OC)c(NC(=O)c2c(NC(=O)c3ccco3)sc3c2CCC3)c1 | -26%[12.7 µM] | x | -1% | x | x
Cc1ccc(NC(=O)c2cc(N(C)C)ccc2[P+](=O)O)cc1 | 28µM* | 9% | 10% | 3% | u
Cc1ccccc1Nc1nc(N)nc(COc2ccccc2C(=O)NCc2ccccc2)n1 | x | x | x | x | -4%
COc1ccc(-c2nsc(SCC(=O)Nc3ccc4c(c3)OCO4)n2)cc1 | u | 7% | -16% | 1% | -15%
C/C(=N\Nc1cccc(Cl)c1)C1(C)N(O)C(C)(C)C(c2ccco2)=[N+]1[O-] (configuration not stated) | 45µM* | -21% | 8% | -3% | u

Compound activity deposited in PubChem by National Center for Advancing Translational Sciences (NCATS).
